Compound activity as filed in PubChem BioAssay.
RE007 growth inh: qHTS Assay for Inhibitors of the HIV-1 protein Vpr. AID 651644, 2012. S. pombe RE007 Vpr strain, BacTiter-Glo ATP luminescence, 24 h. Potency, µM (titrated, usually from 92.2 µM), without a hit: at the highest dose activity change, negative = less growth, usual class: inhibitors. hit rate 0.21% among 360,000; active = well fitted falling curve with a large enough effect; inconclusive = small, poorly fitted or top-dose-only effect; inactive = no such curve, though single readings can be large or run the other way; also: nearly all actives have a fitted effect of over 50% in size
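Fission yeast RE007 carrying one integrated HIV-1 vpr copy, seeded at OD 0.01 in PMG+AL medium with 23 nL pinned compound. Grown 24 h at 30 degrees; viability read by BacTiter-Glo luminescence after 5 min.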
FBPA Giardia inh: qHTS Assay for Inhibitors of Fructose-1,6-bisphosphate Aldolase from Giardia Lamblia. A8B2U2. purified Giardia FBPA. Potency, µM (series often up to 59.6 µM), for the others: top-dose activity, negative = inhibition, usual class: inhibitors. hit rate 0.71% among 290,000; also: nearly all actives have a fitted effect of over 55% in size
Target sequence (A8B2U2 whole entry, looked up): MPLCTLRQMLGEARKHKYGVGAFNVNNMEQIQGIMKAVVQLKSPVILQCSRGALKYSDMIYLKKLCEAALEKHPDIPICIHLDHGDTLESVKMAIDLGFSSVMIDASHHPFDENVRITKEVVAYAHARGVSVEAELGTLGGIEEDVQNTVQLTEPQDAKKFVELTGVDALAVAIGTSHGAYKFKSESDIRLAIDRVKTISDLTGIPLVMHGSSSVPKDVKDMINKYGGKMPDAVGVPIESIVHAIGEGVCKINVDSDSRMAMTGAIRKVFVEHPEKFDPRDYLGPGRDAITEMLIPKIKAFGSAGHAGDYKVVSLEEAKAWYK
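40 nM FBPA preincubated 10 min at RT with compound (up to 57.5 uM final), then substrate plus GAPDH/TPI/NAD/arsenate coupling and diaphorase/resazurin added. Fluorescence read after 20 min at RT, 525/598 nm.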
Tb PYK inh: qHTS of Trypanosoma Brucei Inhibitors; Potency, µM (highest dose often 76.8 µM), without a hit: top-dose activity, negative = inhibition, most hits filed as inhibitors; TbPYK enzyme, Kinase-Glo Plus ATP luminescence, 45 min; pyruvate kinase (Trypanosoma brucei), Q57TT1; hit rate 0.12% among 410,000; also: nearly all actives have a fitted effect of over 50% in size
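T. brucei PYK with substrate was exposed to pin-transferred compounds across a concentration series, then started with 130 uM ADP (final). After 45 min at room temperature, Kinase-Glo Plus luminescence was read, normalized and curve-fitted.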
LmPK inhibitor: qHTS Assay for Inhibitors of Leishmania Mexicana Pyruvate Kinase (LmPK). Q27686. purified LmPK, Kinase-Glo ATP luminescence, 1 h. hit rate 0.37% among 290,000. AID 1721, 2009. Potency, µM (highest dose often 57.5 µM), for the others: at the top dose activity change, negative = inhibition, usual class: inhibitors
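Kinase-Glo luminescence read after 1 h RT reaction of 0.1 nM LmPK with 0.5 mM PEP and 0.1 mM ADP. Activity scaled between uninhibited and enzyme-free controls.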
* = called active by the depositor; u = inconclusive; x = no result given; ! = not confirmed by another sample; [ ] = remark or other dose. Shown are actives, neighbours in structure and some others; about 0.95% of the full set was active somewhere. Unless noted, calls follow the shape of the dose curve; as a rule, active = well fitted curve in the direction sought with a large enough effect; inconclusive = small, poorly fitted or top-dose-only effect, or another doubt; inactive = no such curve, though single readings can be large; an effect the other way counts as inactive or inconclusive. % is scaled to controls: 0 for no effect and ±100 for the full control effect; potency is read from the fitted curve at half-maximal effect.

SMILES | RE007 growth inh | FBPA Giardia inh | Tb PYK inh | LmPK inhibitor
COc1ccc(NC(=O)Nc2cccnc2)cc1 | -16% | -2% | -4% | -18%
COc1ccc(CN2CCN(C(C)C(=O)NC(C)c3ccc(F)cc3)CC2)cc1F (stereo unspecified) | 1% | -6% | 0% | -2%
Cc1cccc(-c2nn(C(=S)Nc3ccccc3)cc2-c2ccnc3ccccc23)n1 | x | -28% | -2% | x
N#Cc1cn(CCCOc2ccccc2)c2ccccc12 | 2% | 1% | -1% | 2%
N#CC1=C2SCN(c3ccccc3)CN2C(=O)CC1c1c(Cl)cccc1Cl (stereo unspecified) | -4% | u | 2.5µM* | -12%
N#Cc1c(-c2ccc(Cl)cc2)cc(-c2ccccc2)nc1SCC(=O)O | 5% | 11% | 6% | -1%
Cc1ccc2nc(-c3ccccc3)cn2c1 | 45µM* | -28% | 25µM* | 7.1µM*
CCc1ccccc1NC(=O)CSc1n[nH]c(-c2cccnc2)n1 | 6% | -10% | -2% | 3%
N#CC(C#N)=c1ccc2c(c1)N1C3=C(CCCC3)CC3CCCCC31N=2 (stereo unspecified) | -9% | -3% | u | 18µM*
C=CCN(C(=O)Nc1ccc(Cl)cc1)C1CC(=O)N(c2ccc(OC)cc2)C1=O (stereo unspecified) | -8% | -1% | 2% | 2%
O=C(O)c1ccc(N/N=C/c2ccc3nccnc3c2)cc1 | u | -1% | u | 16µM*
OC[C@H]1O[C@@](CO)(O[C@H]2O[C@H](CO)[C@@H](O)[C@H](O)[C@H]2O)[C@@H](O)[C@@H]1O | x | x | 4% | x
COc1ccc(-n2ncc3c(N4CCCCC4)ncnc32)cc1 | -8% | -4% | -11% | 16µM*
O=C(OCn1ncc(Cl)c(Cl)c1=O)c1ccccc1Cl | 45µM* | 4% | -1% | -5%
Cc1ccc(C(=O)c2ccc(C)cc2)cc1 | -4% | 1% | 3% | 0%
CCOc1ccc(C(=O)Nc2cc(C)ccn2)cc1 | 40µM* | -1% | u | u
COc1ccc(OC)c(-c2c3cc(O)c(=O)cc-3oc3cc(O)c(O)cc23)c1 | u | u | u | -22%
COc1ccc(CN(C)S(=O)(=O)c2nnc(NC(=O)c3ccccc3OC)s2)cc1OC | -2% | -17% | -5% | 3%
CCCCCCCCCCCC[N+](C)(C)Cc1ccccc1 | x | x | -2% | x
O=C(O)CSc1cccc[n+]1[O-] | 16% | 0% | -2% | -4%
Cc1n[nH]c(C)c1S(=O)(=O)N(CC(=O)NCc1ccccc1Cl)c1ccc(C(C)C)cc1 | x | x | 0% | x
CCCCCCC(=O)N(O)C1CC(=O)N(c2ccc(F)cc2)C1=O (stereo unspecified) | 6.3µM* | -12% | u | 1%
O=C(C1CCCN(Cc2ccc(Br)cc2)C1)N1CCCCC1 (stereo unspecified) | -1% | u | 22% | -1%
O=C(NCCCN1CCN(c2ccccc2)CC1)c1ccc2nc(CCc3ccccc3)oc2c1 | x | x | 1% | x
COc1ccc(N2C(=O)/C(=C/C=C/c3ccccc3[N+](=O)[O-])C(=O)NC2=S)cc1 | -8% | u | 20µM* | -2%
SMILES | RE007 growth inh | FBPA Giardia inh | Tb PYK inh | LmPK inhibitor
Cc1ccc(S(=O)(=O)n2c3ccccc3c3nnc(C(=O)c4ccccc4)nc32)cc1 | x | 0%[12.9 µM] | x | x
COC(=O)c1c(C)[nH]c(O)c1C=Nc1ccc(C#N)cc1 | 11% | 16µM* | -9% | 0%
Oc1ccc(NCc2ccc(OCc3ccccc3)cc2)cc1 | -10% | u | u | 0%
CCOc1cccc(C=Nc2cc(C)cc(C)c2O)c1O | 3% | u | -11% | 22µM*
C=C1CCC(O)C/C1=C/C=C1\CCC[C@]2(C)[C@@H]([C@H](C)/C=C/[C@H](C)C(C)C)CC[C@@H]12 (stereo partly specified) | x | x | -4% | x
Cc1ccc(-n2c(-c3cnccn3)n[nH]c2=S)c(Br)c1 | 0% | -18% | u | 32µM*
O=c1c(-c2ccccc2)coc2cc(O)cc(O)c12 | x | 20µM* | x | x
C=CCc1ccc(OC)cc1 | -2% | 0% | -3% | x
Cc1nn(-c2ccccn2)c2c1-c1nc(N3CCOCC3)ncc1CC2 | -8% | u | -11% | 5%
CC(C)(Cc1c[nH]c2ccccc12)NCC(O)COc1ccccc1C#N (stereo unspecified) | x | 0% | -8% | x
O=C(O)c1cc(-c2ccc(-c3ccc(F)cc3)o2)nc2ccccc12 | -13% | 20µM* | u | 0%
Cc1csc(NC(=O)c2ccccc2)n1 | u | -13% | -10% | -9%
CC(C)(S)C(=O)NC(CS)C(=O)O (stereo unspecified) | x | x | 0% | x
CCOC(=O)c1ccc(COC(=O)c2ccc3c(c2)-c2ccccc2C3=O)cc1 | 10% | -2% | 3% | 8%
Cc1nn(C(=O)c2ccccc2)c(C)c1Sc1ccc(Cl)cc1 | x | x | 1% | x
CNCc1ccccc1Sc1ccc(O)c(O)c1 | 0% | 2.5µM* | -18% | -12%
C=CC(=O)c1ccc(CCCCCC)cc1 | x | 13% | x | x
O=C(N/N=C/c1ccccc1)c1ccco1 | -17% | 0% | -1% | u
Cc1ccc(-n2c(-c3ccc(Cl)cc3)n[nH]c2=S)c(C)c1 | 16% | 24% | 5µM* | 20µM*
CN1CCN(c2ncncc2-c2cccnc2)CC1 | x | -1% | x | x
C=CCN1C(=O)/C(=C/c2cccs2)C(=O)NC1=S | u | -26% | 35µM* | 8%
Nc1ccc(-c2nc3ccc(N)cc3s2)cc1 | u | 5% | -9% | 14µM*
O=C(Nc1nc(-c2ccc(Cl)cc2)cs1)C1CCCO1 (stereo unspecified) | 22µM* | -15% | 3% | -1%
Cc1cccc(N/C=C/C(=O)c2ccc(Cl)cc2)c1 | 10% | -6% | -22% | -1%
C[C@H]1[C@@H]2Cc3ccc(O)cc3[C@]1(C)CCN2CCc1ccccc1 | x | x | -5%[157 µM] | x
SMILES | RE007 growth inh | FBPA Giardia inh | Tb PYK inh | LmPK inhibitor
N/C(=N\OC(=O)c1ccc(Cl)cc1)c1nonc1N | -21% | -2% | -18% | 13µM*
COC(=O)CN(C)C1CC(=O)N(c2ccc(Cl)cc2)C1=O (stereo unspecified) | 16µM* | -6% | 1% | -5%
O=C(O)c1ccc(N/N=C/c2ccncc2)cc1 | -16% | 4µM* | -7% | -5%
NC1(c2ccc(-c3nc4ccn5c(=O)[nH]nc5c4cc3-c3ccccc3)cc2)CCC1 | x | x | 0% | x
CCCCc1nn2c(=O)cc(COC(=O)c3ccc(NC(=O)c4ccccc4Cl)cc3)nc2s1 | x | x | 0% | x
Cc1ccsc1/C=N\NC(=O)c1n[nH]c2c1CCC2 | -10% | 2% | -16% | 10µM*
N.N.O=C(O)C1(C(=O)O)CCC1.[Pt] | x | 18µM*! | u | x
COc1cc(OC)c(C2CC(=O)N3CN(c4ccccc4)CSC3=C2C#N)cc1OC (stereo unspecified) | 9% | u | 8.9µM* | 8%
On1ccccc1=S | 4.5µM* | x | u | x
